One assay concerns the target Hexose transporter 1 (Plasmodium falciparum) (UniProt O97467). The assay can be described thus: ST_JUDE_LEISH: Cytotoxicity at 2uM final concentration against transgenic Leishmania Mexicana promastigotes LmPfHT that are glucose transport deficient and complemented with the Plasmodium falciparum hexose transporter. Activity is measured by DNA content using SYBR green in vitro. In kind it is functional.
As for `COc1ccccc1CCNc1nc(C)cc(N[C@@H](CC(C)C)C(=O)NCc2cccc(F)c2)n1`, the inhibition was found to be 8.52%.

Take `CCC1(c2ccccc2)N=C(N)N(CCCc2ccccc2)C1=O` (stereo not given): the inhibition is 1.89%.

With `Cc1cc(C2CCN(CCCCNC(=O)c3ccc(-c4ccc(C#N)cc4)cc3)CC2)c(C)cc1OCCO`, the inhibition amounted to 12.3%.

As to `Cc1cc(F)ccc1Nc1nc(N(C)c2ccccc2)c2cc(OCCN(C)C)ccc2n1`, the inhibition was 6.84%.

`N=c1sc2ccccc2n1CC(O)c1ccc(Cl)c(Cl)c1` (stereo not given): the inhibition was determined as 1.26%.

Take `Cc1nn(-c2ccc(Cl)cc2)c2[nH]c(CN3CCN(c4cccc(Cl)c4)CC3)cc(=O)c12`: the inhibition came out at 21%.

For `CC(=O)Nc1ccc(-c2nc3ccc(-c4nc5ccc(NC(C)=O)cc5[nH]4)cc3[nH]2)cc1`, the inhibition is 3.79%.

`COc1ccc(CNCc2cccc(-c3cccc(-c4nc5ccccc5[nH]4)c3)c2)cc1`: the inhibition was found to be 4.28%.

Turning to `Cc1cc(N[C@@H](CC(C)C)C(=O)NCc2cccc(F)c2)nc(NCCc2ccccc2)n1`, the inhibition amounted to 4.78%.

In the case of `CCn1c(Sc2ccc([N+](=O)[O-])c(C#N)c2)nnc1-c1cccc(Cl)c1`, the inhibition was 0.29%.

Turning to `Nc1c(-c2ccc(C(=O)NCCNCc3ccccc3)cc2)cnn1-c1ccc(C(F)(F)F)cc1`, the inhibition came out at 2.76%.

Turning to `O=C(/C=C/c1ccc(Cl)c(Cl)c1)NCCCCCCN1CCCN(C(=O)Nc2cccc(Cl)c2)CC1`, the inhibition stood at 0.08%.

`CN(CCO)Cc1ccc(-c2ccc(NS(=O)(=O)c3cccc4cccnc34)cc2)cc1`: the inhibition was 81.8%.

For `C=CCN(c1nc(NC)nc(NCc2c(OC)cccc2OC)n1)C1CCCC1`, the inhibition was determined as 3.87%.

With `COc1ccc(-c2cnc3[nH]cc(-c4ccc(C(=O)O)cc4)c3c2)cn1`, the inhibition was 5.94%.

Regarding `CC(=O)Nc1ccc(C(=O)Nc2cccc(-c3ccc(-c4nc5ccccc5[nH]4)s3)c2)cn1`, the inhibition is 1.07%.

`CCC[C@@H]([C@@H](CC1CCCCC1)C(=O)N[C@H](C(=O)Nc1ccccn1)[C@H](C)CC)N(O)C=O`: the inhibition is 3.35%.

For the compound `Cc1cc(NC(=O)NCCN2CCC(NS(=O)(=O)c3ccc(C(F)(F)F)cc3)C2)c2ccccc2n1` (stereo not given), the inhibition came to 11.8%.

Turning to `CCCCNc1nccc2ccc(-c3ccncc3)cc12`, the inhibition worked out at 4.02%.

Regarding `COc1ccc(CNc2ncnc3c2[nH]c2ccc(F)cc23)cc1`, the inhibition was 7.69%.

Consider `CC1(C)NC(N)=NC(=N)N1OCCCNC(=O)c1ccc(C(=O)NCCCON2C(=N)N=C(N)NC2(C)C)cc1`, for which the inhibition was 0.77%.

Regarding `Oc1ccc(CCNc2nc(NCCCOc3cccc(-c4ccccc4)c3)nc(N3CCNCC3)n2)cc1`, the inhibition is 2.83%.

In the case of `Cn1cncc1C(=O)Nc1cccc(-c2ccc(-c3nc4cc(F)ccc4[nH]3)s2)c1`, the inhibition came to 3.3%.

As to `CC(C)(C)NCC(O)COc1ccc(Cl)cc1C1=NNC(=O)CC1` (stereo not given), the inhibition was 1.45%.

Regarding `O=C1NC(c2ccccc2)C2(CCN(CC(O)COc3cccc4ncccc34)CC2)O1` (stereo not given), the inhibition was determined as 3.19%.

On to `CS(=O)(=O)n1c(CN2CCN(c3ncc(C(F)(F)F)cc3Cl)CC2)nc2ccccc21`, for which the inhibition turned out to be 7.91%.

In the case of `O=C(CNC(=O)c1ccc(O)cc1)Nc1cccc(-c2cccc(-c3nc4cc(C(F)(F)F)ccc4[nH]3)c2)c1`, the inhibition stood at 4.39%.

With `C=CCc1cc(Cc2cnc(N)nc2N)cc(CCC)c1O`, the inhibition was -0.27%.

On to `CC(C)c1ccc(NC(=O)c2ccc(NCCCN(C)Cc3ccccc3)c([N+](=O)[O-])c2)cc1`, for which the inhibition is -1.98%.

As for `CN1CCN(Cc2cccc(-c3ccc4c(Nc5ccc(Oc6ccccc6)cc5)ccnc4c3)c2)CC1`, the inhibition was 17%.

As for `O=C1CSc2ccc(CNC3CCN(CCc4c(F)cnc5ccc(F)cc45)CC3)nc2N1`, the inhibition came out at 0.21%.

In the case of `CS(=O)(=O)c1ccc(CCNCc2ccc(-c3cccc(-c4nc5ccccc5[nH]4)c3)cc2)cc1`, the inhibition came out at 0.65%.

Consider `NCc1cccc(-c2ccc(CNC3CCN(Cc4ccccc4)CC3)cc2)c1`, for which the inhibition was determined as 2.02%.

For the compound `Cc1ccc(-n2cc(CNCC3CCN(CCO)CC3)c(-c3ccc(F)cc3)n2)cc1`, the inhibition amounted to 2.77%.

Consider `Cc1ccc2[nH]c(-c3ccc(C=CC(=O)NC4CCN(Cc5ccccc5)CC4)cc3)nc2c1`, for which the inhibition stood at 3.29%.

As to `Cc1nc(C)n(CC(=O)Nc2cccc(-c3cccc(-c4nc5cc(C(F)(F)F)ccc5[nH]4)c3)c2)n1`, the inhibition was 9.76%.

As for `O=C(N[C@@H](CC1CCCCC1)C(=O)NCCN1CCCCC1)c1ccc(O)c(-c2cccc(C(F)(F)F)c2)c1`, the inhibition was determined as 3.95%.

For the compound `N#Cc1ccc(-c2cnc3ccc(NCc4ccc(S(N)(=O)=O)cc4)nn23)cc1`, the inhibition worked out at 1.16%.

In the case of `COc1nc(Nc2cccc(C)c2)nc(OC)n1`, the inhibition was 0.66%.

For `COc1cc(-c2cc(-c3ccc(OCCN(C)C)cc3)[nH]c2-c2ccncc2)ccc1Cl`, the inhibition amounted to 0.72%.

Another assay concerns the target Glucose transporter (Leishmania mexicana) (UniProt O61059). Put plainly: ST_JUDE_LEISH: Cytotoxicity at 2uM final concentration against transgenic Leishmania Mexicana promastigotes LmGT2 that are glucose transport deficient and complemented with the L. Mexicana glucose transporter 2. Activity is measured by DNA content using SYBR green in vitro. The class given is functional.
Regarding `COc1ccccc1CCNc1nc(C)cc(N[C@@H](CC(C)C)C(=O)NCc2cccc(F)c2)n1`, the inhibition came to 8.86%.

Consider `CCC1(c2ccccc2)N=C(N)N(CCCc2ccccc2)C1=O` (stereo not given), for which the inhibition came out at 0.85%.

For `Cc1cc(C2CCN(CCCCNC(=O)c3ccc(-c4ccc(C#N)cc4)cc3)CC2)c(C)cc1OCCO`, the inhibition is 9.78%.

For `Cc1cc(F)ccc1Nc1nc(N(C)c2ccccc2)c2cc(OCCN(C)C)ccc2n1`, the inhibition stood at 2.04%.

Regarding `N=c1sc2ccccc2n1CC(O)c1ccc(Cl)c(Cl)c1` (stereo not given), the inhibition is 0.57%.

As for `Cc1nn(-c2ccc(Cl)cc2)c2[nH]c(CN3CCN(c4cccc(Cl)c4)CC3)cc(=O)c12`, the inhibition is 17%.

Turning to `CC(=O)Nc1ccc(-c2nc3ccc(-c4nc5ccc(NC(C)=O)cc5[nH]4)cc3[nH]2)cc1`, the inhibition is 5.3%.

As for `COc1ccc(CNCc2cccc(-c3cccc(-c4nc5ccccc5[nH]4)c3)c2)cc1`, the inhibition is 3.04%.

For the compound `Cc1cc(N[C@@H](CC(C)C)C(=O)NCc2cccc(F)c2)nc(NCCc2ccccc2)n1`, the inhibition was 2.16%.

As for `CCn1c(Sc2ccc([N+](=O)[O-])c(C#N)c2)nnc1-c1cccc(Cl)c1`, the inhibition is -1.08%.

Regarding `Nc1c(-c2ccc(C(=O)NCCNCc3ccccc3)cc2)cnn1-c1ccc(C(F)(F)F)cc1`, the inhibition is -0.31%.

For `O=C(/C=C/c1ccc(Cl)c(Cl)c1)NCCCCCCN1CCCN(C(=O)Nc2cccc(Cl)c2)CC1`, the inhibition is -2.92%.

Turning to `CN(CCO)Cc1ccc(-c2ccc(NS(=O)(=O)c3cccc4cccnc34)cc2)cc1`, the inhibition turned out to be 80.8%.

Take `C=CCN(c1nc(NC)nc(NCc2c(OC)cccc2OC)n1)C1CCCC1`: the inhibition came out at 1.88%.

Consider `COc1ccc(-c2cnc3[nH]cc(-c4ccc(C(=O)O)cc4)c3c2)cn1`, for which the inhibition is 0.18%.

`CC(=O)Nc1ccc(C(=O)Nc2cccc(-c3ccc(-c4nc5ccccc5[nH]4)s3)c2)cn1`: the inhibition is 5.88%.

Turning to `CCC[C@@H]([C@@H](CC1CCCCC1)C(=O)N[C@H](C(=O)Nc1ccccn1)[C@H](C)CC)N(O)C=O`, the inhibition was 2.88%.

In the case of `Cc1cc(NC(=O)NCCN2CCC(NS(=O)(=O)c3ccc(C(F)(F)F)cc3)C2)c2ccccc2n1` (stereo not given), the inhibition amounted to 7.4%.

`CCCCNc1nccc2ccc(-c3ccncc3)cc12`: the inhibition is 4.26%.

On to `COc1ccc(CNc2ncnc3c2[nH]c2ccc(F)cc23)cc1`, for which the inhibition amounted to 4.52%.

On to `CC1(C)NC(N)=NC(=N)N1OCCCNC(=O)c1ccc(C(=O)NCCCON2C(=N)N=C(N)NC2(C)C)cc1`, for which the inhibition stood at 1.51%.

As for `Oc1ccc(CCNc2nc(NCCCOc3cccc(-c4ccccc4)c3)nc(N3CCNCC3)n2)cc1`, the inhibition was found to be 2.5%.

As to `Cn1cncc1C(=O)Nc1cccc(-c2ccc(-c3nc4cc(F)ccc4[nH]3)s2)c1`, the inhibition is -0.1%.

As to `CC(C)(C)NCC(O)COc1ccc(Cl)cc1C1=NNC(=O)CC1` (stereo not given), the inhibition is 0.82%.

In the case of `O=C1NC(c2ccccc2)C2(CCN(CC(O)COc3cccc4ncccc34)CC2)O1` (stereo not given), the inhibition was 1.26%.

Consider `CS(=O)(=O)n1c(CN2CCN(c3ncc(C(F)(F)F)cc3Cl)CC2)nc2ccccc21`, for which the inhibition stood at 5%.

In the case of `O=C(CNC(=O)c1ccc(O)cc1)Nc1cccc(-c2cccc(-c3nc4cc(C(F)(F)F)ccc4[nH]3)c2)c1`, the inhibition worked out at 2.15%.

Turning to `C=CCc1cc(Cc2cnc(N)nc2N)cc(CCC)c1O`, the inhibition is -0.78%.

As for `CC(C)c1ccc(NC(=O)c2ccc(NCCCN(C)Cc3ccccc3)c([N+](=O)[O-])c2)cc1`, the inhibition is -0.53%.

In the case of `CN1CCN(Cc2cccc(-c3ccc4c(Nc5ccc(Oc6ccccc6)cc5)ccnc4c3)c2)CC1`, the inhibition was 18.6%.

As to `O=C1CSc2ccc(CNC3CCN(CCc4c(F)cnc5ccc(F)cc45)CC3)nc2N1`, the inhibition is -1.74%.

Consider `CS(=O)(=O)c1ccc(CCNCc2ccc(-c3cccc(-c4nc5ccccc5[nH]4)c3)cc2)cc1`, for which the inhibition is -0.73%.

As to `NCc1cccc(-c2ccc(CNC3CCN(Cc4ccccc4)CC3)cc2)c1`, the inhibition was -1.34%.

For the compound `Cc1ccc(-n2cc(CNCC3CCN(CCO)CC3)c(-c3ccc(F)cc3)n2)cc1`, the inhibition is 28.2%.

On to `Cc1ccc2[nH]c(-c3ccc(C=CC(=O)NC4CCN(Cc5ccccc5)CC4)cc3)nc2c1`, for which the inhibition worked out at 5.84%.

For the compound `Cc1nc(C)n(CC(=O)Nc2cccc(-c3cccc(-c4nc5cc(C(F)(F)F)ccc5[nH]4)c3)c2)n1`, the inhibition amounted to 7.09%.

`O=C(N[C@@H](CC1CCCCC1)C(=O)NCCN1CCCCC1)c1ccc(O)c(-c2cccc(C(F)(F)F)c2)c1`: the inhibition is -0.49%.

For `N#Cc1ccc(-c2cnc3ccc(NCc4ccc(S(N)(=O)=O)cc4)nn23)cc1`, the inhibition worked out at 0.38%.

In the case of `COc1nc(Nc2cccc(C)c2)nc(OC)n1`, the inhibition is 0.95%.

With `COc1cc(-c2cc(-c3ccc(OCCN(C)C)cc3)[nH]c2-c2ccncc2)ccc1Cl`, the inhibition worked out at 2.28%.

One may read the inhibition as the drop in the measured response relative to a control, in per cent.

(Values after ChEMBL document CHEMBL3433997, “St. Jude Leishmania screening dataset” (2016).)
